JMJD2A Tudor inh: qHTS Assay for Inhibitors of JMJD2A-Tudor Domain. Lysine-specific demethylase 4A (Homo sapiens), O75164. AlphaScreen JMJD2A-Tudor / H3K4me3 peptide binding. Potency, µM (series often up to 114 µM), usual class: inhibitors. 4.4% of 390,000 active; further: nearly all actives have a fitted effect of over 50% in size
Target sequence (O75164 whole entry, looked up, the tested form may be a part): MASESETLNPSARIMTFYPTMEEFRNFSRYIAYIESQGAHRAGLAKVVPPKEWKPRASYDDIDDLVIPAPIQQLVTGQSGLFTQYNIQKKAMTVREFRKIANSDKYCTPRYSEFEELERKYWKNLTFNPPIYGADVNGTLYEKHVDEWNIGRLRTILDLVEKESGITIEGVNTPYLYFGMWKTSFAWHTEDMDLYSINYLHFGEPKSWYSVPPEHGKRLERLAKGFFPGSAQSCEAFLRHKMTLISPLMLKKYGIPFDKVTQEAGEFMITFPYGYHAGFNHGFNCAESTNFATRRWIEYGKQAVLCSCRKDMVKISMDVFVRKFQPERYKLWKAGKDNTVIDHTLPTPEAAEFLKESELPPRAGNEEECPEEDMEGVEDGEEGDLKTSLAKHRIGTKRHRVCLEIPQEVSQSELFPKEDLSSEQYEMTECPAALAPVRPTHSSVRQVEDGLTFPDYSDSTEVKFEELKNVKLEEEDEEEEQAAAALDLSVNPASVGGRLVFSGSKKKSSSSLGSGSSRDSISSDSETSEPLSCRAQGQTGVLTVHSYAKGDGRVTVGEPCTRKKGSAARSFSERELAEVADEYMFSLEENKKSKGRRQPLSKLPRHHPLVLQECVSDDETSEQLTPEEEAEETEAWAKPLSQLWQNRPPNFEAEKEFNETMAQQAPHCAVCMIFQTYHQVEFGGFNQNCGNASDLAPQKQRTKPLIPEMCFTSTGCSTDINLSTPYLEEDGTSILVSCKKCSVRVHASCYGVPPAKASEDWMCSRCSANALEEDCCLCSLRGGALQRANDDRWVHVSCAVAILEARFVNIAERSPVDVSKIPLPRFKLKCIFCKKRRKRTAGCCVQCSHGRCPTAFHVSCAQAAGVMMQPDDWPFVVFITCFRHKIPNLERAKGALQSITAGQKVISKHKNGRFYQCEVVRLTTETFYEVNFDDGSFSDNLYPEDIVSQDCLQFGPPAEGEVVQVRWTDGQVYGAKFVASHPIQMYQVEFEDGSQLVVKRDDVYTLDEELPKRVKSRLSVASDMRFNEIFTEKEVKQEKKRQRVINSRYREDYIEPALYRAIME
G9a block: qHTS Assay for Inhibitors of Histone Lysine Methyltransferase G9a. Histone-lysine N-methyltransferase EHMT2 (Homo sapiens), Q96KQ7. Potency, µM (series often up to 102 µM), actives largely listed as inhibitors. G9a H3K9 monomethylation, AlphaScreen, 2 h. 8.8% of 350,000 active; further: nearly all actives have a fitted effect of over 75% in size
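G9a (20 nM) was preincubated 15 min with compound, then reacted 2 h at room temperature with 500 nM biotin-H3K9 peptide and 20 µM SAM. Monomethyl-H3K9 detected by AlphaScreen using anti-H3K9me1 antibody.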
ALOX12 inh: Primary qHTS assay for inhibitors of human arachidonate 12S-lipoxygenase (ALOX12): Round 2 | purified 12hLO, xylenol orange hydroperoxide absorbance | Potency, µM (doses to about 108 µM), hits mostly inhibitors | 1.1% of 580,000 active | AID 1671190, 2021
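Purified human 12hLO (150 nM final) in 25 mM Hepes, 0.01% Triton X-100, pH 7.0 was preincubated 15 min at room temperature with compound. Then 40 uM arachidonic acid was added, 30 min. Hydroperoxide was read by Fe-XO absorbance ratio 573/405 nm.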
BAZ2B inh: qHTS Assay for Inhibitors of BAZ2B; Potency, µM (series often up to 114 µM), hits mostly inhibitors; 4.4% of 360,000 active; AID 504333, 2011; AlphaScreen BAZ2B-H3K14Ac peptide displacement; Bromodomain adjacent to zinc finger domain protein 2B (Homo sapiens), Q9UIF8; further: nearly all actives have a fitted effect of over 60% in size
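AlphaScreen displacement: compounds (up to 110uM) incubated 30 min at room temperature with a preformed 50 nM BAZ2B/50 nM biotinylated H3K14Ac peptide complex in PBS pH 7.4 with Tween-20. Donor and acceptor beads at 10 ug/mL final added, 20 min light-protected before reading.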
HP1b chromo inh: HTS for Inhibitors of HP1-beta Chromodomain Interactions with Methylated Histone Tails; Potency, µM (series often up to 114 µM), hits mostly inhibitors; 0.56% of 390,000 active; AID 540317, 2011; AlphaScreen HP1-beta / biotin-H3K9me3 peptide binding; Chromobox protein homolog 1 (Homo sapiens), P83916; further: nearly all actives have a fitted effect of over 70% in size
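Compound inhibition of the preformed complex between 50 nM HP1-beta and 50 nM biotinylated H3K9me3 peptide was read by AlphaScreen. Buffer was PBS pH 7.4 with 0.01% Tween-20. Incubations ran 30 min at room temperature, with 10 ug/mL donor/acceptor beads.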
Sfp inh: qHTS Assay for Inhibitors of Bacillus subtilis Sfp phosphopantetheinyl transferase (PPTase); Biochemical Sfp PPTase activity, qHTS; Potency, µM, most hits filed as inhibitors; 3.5% of 310,000 active; AID 1490, 2009;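 further: the enzyme is Sfp with the accession as filed and its product quenches rhodamine fluorescence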
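After 15 min at room temperature with compound, 15 nM Sfp received 5 uM rhodamine-CoA plus 12.5 uM BHQ-2-ybbR (50 mM Hepes pH 7.6, 10 mM MgCl2). Rate came from the fluorescence difference over 30 min, ex 525/em 598 nm.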
A number is an active result; n = inactive; u = inconclusive; x = no result shown; ! = not active in a repeat; [ ] = dose if it differs, or a comment. Hits are enriched below; roughly 8.7% of the tested compounds scored in any of these assays. The call rests on the fitted dose curve; in most records, active means well fitted curve in the direction sought with a large enough effect; inconclusive means small, poorly fitted or top-dose-only effect, or another doubt; inactive means no such curve, though single readings can be large; an effect the other way counts as inactive or inconclusive.

SMILES	JMJD2A Tudor inh	G9a block	ALOX12 inh	BAZ2B inh	HP1b chromo inh	Sfp inh
NC(=O)c1sc2nc(-c3cccs3)ccc2c1N	n	35.5µM	n	n	n	n
CC1(C)NC(C(=O)O)Cc2c1[nH]c1ccccc21 (configuration not stated)	n[11.4 µM]	25.1µM	u	n	n	n
Cc1noc(C)c1C(=O)N1CCc2nn(C)c(=O)n2CC1	x	x	n	x	x	x
CC1CCN(C(=O)CCC[C@@H]2[C@H]3CCCN4CCC[C@@H](CN2C)[C@@H]34)CC1	x	x	n	x	x	x
Cc1cc(=O)n(CC(=O)Nc2ccc(C)c(F)c2)c(N2CCOCC2)n1	x	x	n	x	x	x
O=C(O)/C=C/C(=O)Nc1ccccc1SC(F)(F)C(F)(F)C(F)(F)F	u	44.7µM	n	n	n	u
Cc1nc([C@H]2CCN(CC(C)C)C[C@H]2NC(=O)C2CCOCC2)n[nH]1	x	x	n	x	x	x
COc1cccc(C(c2sc3nc(-c4ccco4)nn3c2O)N2CCC(O)CC2)c1 (configuration not stated)	n	u	n	n	n	x
Nc1c(N)c2ccccc2oc1=O	n	u	n	u	n	u
CCC(C(=O)Nc1nc(C)c(C)s1)c1ccccc1 (configuration not stated)	n	n[0.501 µM]	n	50.1µM	n	50.1µM
COc1ccc(-c2c(=O)n(OCc3ccccc3[N+](=O)[O-])c3ccccc3[n+]2[O-])c(OC)c1	n	44.7µM	n	n	n	n
CCN1CCC2(Cc3ccccc3CN(C(=O)C3CCCC3)C2)C1 (configuration not stated)	x	x	n[6.33 µM]	x	x	x
COc1ccc(NS(=O)(=O)c2cc(Cl)ccc2Cl)cc1S(=O)(=O)N1CCOCC1	x	x	n	x	x	x
Cc1ccc(CCC(=O)Nc2ccc(CC(=O)O)cc2)o1	u	56µM	n	n	n	u
O=C(COc1ccc(Cl)cc1)NCCc1csc(-c2cccnc2)n1	x	x	n	x	x	x
Clc1ccc(C2Nc3cccc4cccc(c34)N2)cc1Cl	n	x	n	u	n	n
CCOc1ccc(CNCc2ccco2)cc1OC	x	x	n	x	x	x
O=C(Nc1cccc(-c2cn3c(n2)SCC3)c1)c1ccc2c(c1)OCO2	u	45µM	n	u	n	n
CCn1c(SCC(N)=O)nnc1-c1ccc(OC)c(OC)c1	n	n	n	x	n	n
CC(=O)c1ccc(N2CCN(C(=O)CCc3ncc(-c4ccc(F)cc4)o3)CC2)c(F)c1	x	x	n	x	x	x
COC(=O)c1cn(CC(=O)N2C(C)CCCC2C)c2ccccc12 (configuration not stated)	n	n	n	n	n	n
COC(=O)N1CCCC2(C1)C(=NC1CCCC1)NC(=O)N2c1cc(F)cc(F)c1 (configuration not stated)	x	x	n	x	x	x
COc1ccc(N2CCN(C(=O)CN3CCN(C(c4ccccc4)c4ccccc4)CC3)CC2)cc1	25µM	u	n	50µM	n	n
COc1c(C)cc(S(=O)(=O)NCc2ccccn2)c(C)c1C	25µM	n[0.501 µM]	n	n	n	n
Cc1nc(SCC(=O)Nc2cc(Cl)ccc2[N+](=O)[O-])nc(C)c1C	u	u	n	40µM	u	n
SMILES	JMJD2A Tudor inh	G9a block	ALOX12 inh	BAZ2B inh	HP1b chromo inh	Sfp inh
Cc1ncsc1C(=O)NCc1ccc(N2CCOCC2)nc1	x	x	n	x	x	x
CCN1CCc2c(sc(NC(=S)NC(=O)c3ccco3)c2C(N)=O)C1	u	20µM	n	n	u	22.4µM
CCn1c(SC(C)C)nnc1C1CCN(S(=O)(=O)c2ccc(OC)cc2)CC1	44.7µM	u	u	n	n	n
CC(SCc1nc2sc3c(c2c(=O)[nH]1)CCCC3)C(=O)Nc1ccccn1 (configuration not stated)	n	50.1µM	u	n	n	x
CCOC(=O)C1CCCCC(=O)N1 (configuration not stated)	x	x	n	x	x	x
CNS(=O)(=O)Cc1ccc(CNC(=O)NC(C)CO)cc1 (configuration not stated)	x	x	n	x	x	x
CS(=O)(=O)Nc1ccc([N+](=O)[O-])cc1Oc1ccccc1	n	32µM!	u	n	n	56µM!
Cc1nc2scc(C)n2c(=O)c1S(=O)(=O)Nc1ccc(N2CCN(C(=O)C(C)C)CC2)cc1	40µM!	n	n	n	n	n
C[C@@H]1CN(C(=O)c2cnc3c(O)cccn3c2=O)CC[C@@]1(O)C1CCC1	x	x	n	x	x	x
Cc1cc(NC(=O)NCC(c2ccco2)N2CCCCC2)no1 (configuration not stated)	x	x	n	x	x	x
CCOC(=O)c1ccc(NS(=O)(=O)c2ccc3c(c2)n(C)c(=O)n3C)cc1	n	n[0.501 µM]	n	79µM!	n	n
CCN1CCN(c2nc3ccccc3nc2NS(=O)(=O)c2ccc(C)cc2)CC1	x	x	n	x	x	x
O=C(Nc1nnc(-c2ccco2)o1)c1ccc(S(=O)(=O)N2CCCC2)cc1	n	u	n	x	n	n
O=C1[C@@H]2Cc3c([nH]c4ccccc34)C(c3ccccc3)N2C(=O)CN1C1CCN(Cc2ccccc2)CC1 (some centres not stated)	u	79µM	n	32µM	n	n
CCOC(=O)c1cc(C(=O)OCC)c(=O)[nH]c1C	n	n	n	n	n	u
CCOC(=O)c1c(NC(=O)c2cc(C(C)C)on2)sc(C)c1C	n	20µM	n	n	n	x
COCCNC(=O)c1ccc(OC2CCN(Cc3ccc(C)s3)CC2)c(Cl)c1	x	x	n	x	x	x
COc1ccc(CC(=O)N2N=C(c3cccc(Br)c3)CC2(O)C(F)(F)F)cc1 (configuration not stated)	x	x	14µM	x	x	x
CCc1ccccc1NC(=O)c1cc(-c2ccco2)on1	n	40µM	n	n	n	n
CC(=O)c1c(C)[nH]c(C(=O)Cn2nnc(-c3ccc(C(C)C)cc3)n2)c1C	x	x	16µM	x	x	x
COc1ccc(CNC(=O)COC(=O)c2ccc(S(=O)(=O)N3CCCCCC3)cc2)cc1OC	x	x	n	x	x	x
Cc1ccc(/C=N/Nc2cn[nH]c(=O)n2)o1	u	n	n	39.8µM	n	50.1µM
